The results in this text go back to PubChem BioAssay.

In experiment [1] the target is Albumin (Bos taurus) (UniProt P02769). Briefly: compounds binding labelled BSA control protein – biochemical, small-molecule microarray, Alexa647 label, 635/667 nm fluorescence, artefact control for SMM control protein annotation, profiling panel (AID 1118).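 Further: score merges 667 nm emission intensity and signal-to-noise per printed compound spot.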 As to conditions: BSA-A647 binding, fluorescence 635 nm, higher = more signal.
Experiment [2] is described as follows: probe aXIP binding to arrayed compounds – biochemical, NeuroSMM set, 635/667 nm fluorescence, primary screen (AID 1119).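 Further: probe is the protein aXip251-270 applied at 1 µg/mL to compound-printed slides; binding of probe to printed compounds measured as 667 nm fluorescence plus signal to noise.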 As to conditions: small-molecule microarray, higher = more signal, called active from +8 up or from −8 down.
The nature of experiment [3]: probe aNOTCH3 binding on compound microarray – biochemical, small-molecule microarray, 635/667 nm fluorescence, primary screen (AID 1120).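 Further: probe is a biotin-tagged antibody raised against NOTCH3 rather than NOTCH3 protein; score merges spot fluorescence near 667 nm with spot signal to noise.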 As to conditions: higher = more signal.
A short description of experiment [4]: probe aNOTCH2 binding on compound microarray – biochemical, small-molecule microarray, 635/667 nm fluorescence, primary screen (AID 1121).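 Further: score merges feature fluorescence read at 667 nm with its signal to noise.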 As to conditions: higher = more signal.
The target in experiment [5] is Carbonic anhydrase 2 (Homo sapiens) (UniProt P00918). Kind of experiment: compounds binding carbonic anhydrase 2 – biochemical, small-molecule microarray, Alexa647-labelled CAII, profiling panel (AID 1122). As to conditions: CAII-A647 binding fluorescence, higher = more signal.
A short description of experiment [6]: COS7 lysate on small-molecule microarray, probe aHis, 635 nm (AID 1123).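 Further: z-score combines 667nm fluorescence intensity with signal-to-noise per printed compound spot.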 As to conditions: COS7 cell lysate, fluorescence, higher = more signal.
Experiment [7] can be described thus: probe aLAP1 signal on lysate-treated microarray – cell lysate, small-molecule microarray, COS7 lysate, primary screen (AID 1124).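 Further: lysate comes from COS7 cells expressing LAP1 and is applied at 0.3 µg/mL; score merges spot fluorescence near 667 nm with signal-to-noise over triplicate slides.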 As to conditions: probe aLAP1, fluorescence, higher = more signal.
In experiment [8] the test system is Sam68 (KHDRBS1). Briefly: compounds binding KHDRBS1 protein – biochemical, small-molecule microarray, 635 nm fluorescence, primary screen (AID 1125).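 Further: score merges 667 nm channel intensity with signal to noise over triplicate slides.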 As to conditions: higher = more signal.
The subject of experiment [9] is Chordin-like protein 2 (CHRDL2). Briefly: compounds binding chordin-like 2 – biochemical, small-molecule microarray, 635 nm fluorescence, primary screen (AID 1126).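 Further: printed compound slides probed with Chrdl2 protein at 4 µg/mL for 1 h at 4 C; score merges 667 nm emission intensity with signal to noise over three replicate slides.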 As to conditions: fluorescence 635 nm, higher = more signal.
The target in experiment [10] is Concanavalin-A (Canavalia ensiformis) (UniProt P02866). Kind of experiment: compounds binding concanavalin A lectin – biochemical, small-molecule microarray, Alexa647 label, 635 nm, artefact control for SMM control protein annotation, primary screen (AID 1127).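 Further: z combines 667 nm emission intensity with signal-to-noise across three replicate slides.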 As to conditions: ConA-A647 binding fluorescence, higher = more signal.

Each structure is given as a SMILES string. Calls of active or inactive are those of the source.

Sequence of Albumin (Bos taurus) (P02769 whole entry, looked up): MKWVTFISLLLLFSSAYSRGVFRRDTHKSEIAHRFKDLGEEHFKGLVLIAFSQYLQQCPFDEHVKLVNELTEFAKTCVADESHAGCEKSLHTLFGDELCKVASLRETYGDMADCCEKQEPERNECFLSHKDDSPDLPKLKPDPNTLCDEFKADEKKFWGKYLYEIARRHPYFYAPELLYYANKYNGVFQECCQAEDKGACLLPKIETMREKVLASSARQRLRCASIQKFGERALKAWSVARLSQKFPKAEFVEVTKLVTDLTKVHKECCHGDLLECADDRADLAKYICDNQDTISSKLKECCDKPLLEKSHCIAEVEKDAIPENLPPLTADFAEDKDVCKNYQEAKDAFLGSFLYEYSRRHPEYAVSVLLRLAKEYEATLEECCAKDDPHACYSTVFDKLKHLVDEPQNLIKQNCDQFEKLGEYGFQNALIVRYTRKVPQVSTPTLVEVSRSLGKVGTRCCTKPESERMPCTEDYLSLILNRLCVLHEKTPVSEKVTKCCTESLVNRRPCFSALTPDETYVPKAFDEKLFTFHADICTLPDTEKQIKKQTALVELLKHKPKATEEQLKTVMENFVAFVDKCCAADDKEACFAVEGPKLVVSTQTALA
Sequence of Concanavalin-A (Canavalia ensiformis) (P02866 whole entry, looked up): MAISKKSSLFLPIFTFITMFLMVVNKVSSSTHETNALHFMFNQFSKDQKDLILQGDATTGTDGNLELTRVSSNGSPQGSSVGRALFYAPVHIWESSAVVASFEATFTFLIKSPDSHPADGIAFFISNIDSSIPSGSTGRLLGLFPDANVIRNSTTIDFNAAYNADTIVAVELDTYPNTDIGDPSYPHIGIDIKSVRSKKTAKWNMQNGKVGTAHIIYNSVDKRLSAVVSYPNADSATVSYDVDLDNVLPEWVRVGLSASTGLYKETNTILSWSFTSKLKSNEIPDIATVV

As to `C#CCCCON=C1[C@H]2CCn3c(=O)n(C)c(=O)n3[C@H]2[C@H](O)[C@@H]2O[C@H]12`, the composite z-score in [1] was -0.213; in experiment [3], -0.0304; in experiment [4], -0.169; in [5] it was -0.053; in experiment [6], 0.0971; in experiment [7], 0.723. The composite z-score in experiment [8] was found to be 0.406; in experiment [9] it was 0.833; in [10], 0.543. In addition, the composite Z-score in experiment [2] is -0.496 (inactive).

As to `CC(C)CON=C1C[C@@H](O)[C@@H](O)[C@@H]2[C@@H]3C(=O)N(Cc4ccc5c(c4)OCO5)C(=O)[C@@H]3CC[C@H]12`, the composite z-score in experiment [1] is 0.768; in experiment [3], -0.0288; in experiment [4] it was -0.115; in experiment [5] it was 0.625; in [6] it was 0.676; in experiment [7], -0.358. Further, the composite z-score amounted to 1.34 in [8], 0.0987 in experiment [9] and 0.957 in experiment [10]. The composite Z-score in experiment [2] was -0.275 (inactive).

With `COC(=O)[C@H]1O[C@@H](c2c(OC)c(OC)c(C)c(OC)c2OC)[C@H](C)[C@@H](O)[C@H]1C`, the composite z-score in experiment [1] is 0.354; in experiment [3], 0.0414; in [4] it was -0.0349; in experiment [5], 0.0615; in [6], 1.04; in [7], -0.203. Also, the composite z-score in experiment [8] stood at 1.28; in experiment [9], 0.31; in [10], 0.86. Moreover, the composite Z-score in [2] was 0.0421 (inactive).

Take `COC(=O)[C@H](C)NC(=O)CCC1CC(OC(=O)NCCc2ccc(F)cc2)CC2(CCCC(COC(=O)NCCC(C)C)O2)O1` (stereo not given in full): the composite z-score in experiment [1] is 0.828; in experiment [3], -0.0262; in experiment [4], 0.128; in [5] it was 0.325; in [6], 0.834; in experiment [7], -0.234. Further, the composite z-score in experiment [8] was found to be 0.36; in experiment [9], 0.0905; in experiment [10], 0.0934. Besides, the composite Z-score in experiment [2] was 0.443 (inactive).

Take `Cn1c(=O)n2n(c1=O)[C@H]1[C@H](O)[C@@H]3O[C@@H]3C(=O)[C@H]1CC2`: the composite z-score in [1] is -0.161; in [3], -0.172; in experiment [4], -0.124; in experiment [5] it was -0.0126; in experiment [6] it was -0.0596; in experiment [7], 0.0837. Further, the values for the composite z-score in experiment [8], in [9] and in experiment [10] were 0.327, 0.387 and 0.513, respectively. The composite Z-score in experiment [2] was -0.301 (inactive).

In the case of `COC(=O)[C@H]1[C@@H](O)[C@@]2(O)c3ccccc3O[C@@]2(c2ccccc2)[C@@H]1c1ccccc1`, the composite z-score was -0.642 in experiment [1]; -0.1 in experiment [3]; -0.133 in [4]; 0.18 in experiment [5]; 0.19 in [6]; -0.221 in experiment [7]. In addition, the composite z-score in [8] was -0.926; in experiment [9], 0.14; in experiment [10], -0.246. In addition, the composite Z-score in experiment [2] was 1.97 (inactive).

As to `CCC(=O)[C@@]1(O)C(=O)N2C(=C3C(=O)OCC[C@@H]31)N(Cc1ccccc1)C(C)=C(C(=O)OC)[C@H]2c1ccccc1`, the composite z-score in [1] is -0.111; in [3], 0.0597; in experiment [4] it was -0.158; in experiment [5] it was -0.109; in [6], 0.0028; in [7], 0.137. In addition, the composite z-score in [8] was 0.431; in experiment [9] it was 0.627; in experiment [10], 0.602. The composite Z-score in experiment [2] is 0.256 (inactive).

Regarding `COc1cccc([C@H]2Oc3ccc(OC)cc3C(=NOC[C@@H](C)[C@H](OCc3ccccc3)C(C)C)[C@@H]2O)c1`, the composite z-score in experiment [1] was 0.422; in experiment [3] it was -0.162; in experiment [4], -0.0512; in experiment [5], 0.689; in experiment [6], 0.923; in experiment [7], 1.37. The composite z-score is 0.413 in experiment [8], -0.269 in [9] and 0.0788 in experiment [10]. For the same compound, the composite Z-score in experiment [2] is 0.237 (inactive).

In the case of `CCOC(=O)NN=C1C[C@@H](O)[C@@H](O)[C@@H]2[C@@H]3C(=O)N([C@@H](C)c4ccccc4)C(=O)[C@@H]3CC[C@H]12`, the composite z-score in experiment [1] was 0.0904; in experiment [3], -0.0647; in [4], -0.0424; in experiment [5] it was -0.119; in experiment [6], -0.156; in experiment [7], -0.111. Moreover, the results for the composite z-score in experiment [8], in [9] and in [10] were 0.338, 0.183 and 0.297, respectively. Further, the composite Z-score in experiment [2] is -0.36 (inactive).

With `CCOC(=O)C1=NO[C@]2(C=C(Br)C3(OCCCO3)[C@H]3O[C@H]32)C1`, the composite z-score was 0.653 in experiment [1]; -0.239 in [3]; -0.0907 in experiment [4]; 0.114 in [5]; -0.263 in experiment [6]; -0.157 in experiment [7]. The composite z-score was -0.638 in experiment [8], -0.31 in experiment [9] and -0.586 in experiment [10]. The composite Z-score in experiment [2] is -0.455 (inactive).

For the compound `COC(=O)CC=C[C@@H](C)[C@@H](C=NO[C@@H]1O[C@H](COC(C)=O)[C@@H](OC(C)=O)[C@H](OC(C)=O)[C@H]1OC(C)=O)NS(=O)(=O)c1ccc(C)cc1`, the composite z-score was -0.228 in experiment [1]; -0.0111 in experiment [3]; -0.0984 in experiment [4]; -0.701 in [5]; -0.323 in [6]; -0.045 in experiment [7]. The composite z-score was 0.682 in [8], -0.051 in [9] and -0.909 in experiment [10]. Also, in experiment [2], the composite Z-score was 0.504 (inactive).

For `CCOC(=O)[C@H](CC(C)C)NC(=O)CCC1CC(OC(=O)NCc2cccc3ccccc23)CC2(CCCC(COC(=O)NCCOc3ccccc3)O2)O1` (stereo not given in full), the composite z-score in experiment [1] was 0.496; in [3], -0.0048; in experiment [4], 0.0174; in experiment [5], 0.533; in experiment [6], 0.684; in [7], 0.27. Moreover, the composite z-score was 1.32 in [8], 0.412 in [9] and 1.06 in experiment [10]. Besides, in experiment [2], the composite Z-score is -0.309 (inactive).

As for `COCCNC(=O)OCC1CCCC2(CC(OC(=O)NCc3ccc4c(c3)OCO4)CC(CCC(=O)N[C@@H](C)C(=O)OC)O2)O1` (stereo not given in full), the composite z-score in [1] is 0.0746; in experiment [3], -0.0164; in [4], -0.0666; in [5], 0.234; in experiment [6], 0.678; in experiment [7], -0.0692. In addition, the composite z-score in experiment [8] was 1.3; in experiment [9] it was 0.454; in experiment [10] it was 1.02. Further, in [2], the composite Z-score is 0.161 (inactive).

As to `O=C1CCCC=C1C(O)CCCCBr` (stereo not given), the composite z-score in experiment [1] is 0.956; in experiment [3], 0.0242; in [4], 0.0377; in [5], 0.778; in experiment [6] it was 1.1; in [7] it was -0.101. The composite z-score in experiment [8] came to 0.381; in experiment [9] it was 0.0069; in experiment [10] it was 1.09. Besides, in [2], the composite Z-score was 1.36 (inactive).

Turning to `C=C(C)C(=O)OCC1CN2[C@@H](CC[C@@H](C)[C@@H]2c2ccc(Br)cc2)C(=O)O1` (stereo not given in full), the composite z-score was 0.188 in experiment [1]; 0.0539 in experiment [3]; -0.11 in experiment [4]; -0.062 in experiment [5]; 0.0971 in [6]; -0.126 in experiment [7]. The composite z-score was 0.671 in experiment [8], 0.691 in experiment [9] and 0.59 in experiment [10]. For the same compound, the composite Z-score in [2] is -0.168 (inactive).

`CO[C@H]1COC(=O)CC=C[C@H](C)[C@@H](OC)COC(=O)[C@H](C)COC(=O)CC=C[C@@H]1C`: the composite z-score in experiment [1] was -1.2; in experiment [3] it was 0.0306; in experiment [4] it was -0.133; in experiment [5], -0.425; in [6], -0.552; in experiment [7] it was 0.975. The composite z-score is -0.106 in [8], 1.43 in experiment [9] and -0.55 in [10]. Further, the composite Z-score in experiment [2] is 0.559 (inactive).
